Assay results taken from PubChem BioAssay AID1159580 (chemical genetic matrix, 2015).
Out of some 5,500 compounds screened, about 2,000 (36%) were called active. Roughly 18% stayed inconclusive and do not appear here. The list shows a part of the results. Values without a mark were called inactive. Cut-off read from the data, not from the text of the source: active = normalized growth mostly below about 0.91 (no sharp cut-off); inconclusive = no clear call, values can overlap the other calls; inactive = mostly above about 0.92.

Test: chemical genetic growth profiling, strain panel (AID 1159580);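 note: tested at 20 µM; growth read once vehicle control cultures reached saturation at 30 °C; 1 = growth at the plate median or of vehicle wells; lower values mean less growth of the strain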
Conditions: S. cerevisiae deletion strains, growth OD

With `CCCCCC(=O)Cc1cc(O)cc(O)c1C(=O)Oc1cc(CC(=O)CCCCC)c(C(=O)O)c(OC)c1` the normalized growth (locus YAL021C, strain ccr4, active compounds read low) was 0.892 (active), the normalized growth (locus YAL026C, strain drs2, active compounds read low) was 0.86 (active) and the normalized growth (locus YAL030W, strain snc1, active compounds read low) was 0.934. For the same molecule, the normalized growth (locus YBL061C, strain skt5, active compounds read low) was 0.925, the normalized growth (locus YBR009C, strain hhf1, active compounds read low) was 0.881 (active) and the normalized growth (locus YBR023C, strain chs3, active compounds read low) was 0.907 (active). For the same molecule, the normalized growth (locus YBR171W, strain sec66, active compounds read low) was 0.858 (active), the normalized growth (locus YBR231C, strain swc5, active compounds read low) was 0.927 and the normalized growth (locus YBR279W, strain paf1, active compounds read low) was 0.943. It also gave a normalized growth (locus YCL011C, strain gbp2, active compounds read low) of 0.933, a normalized growth (locus YCL016C, strain dcc1, active compounds read low) of 0.943 and a normalized growth (locus YCL069W, strain vba3, active compounds read low) of 0.929. It also gave a normalized growth (locus YCR088W, strain abp1, active compounds read low) of 0.934, a normalized growth (locus YDL005C, strain med2, active compounds read low) of 0.954 and a normalized growth (locus YDL040C, strain nat1, active compounds read low) of 0.939. For the same molecule, the normalized growth (locus YDR001C, strain nth1, active compounds read low) was 0.936, the normalized growth (locus YDR069C, strain doa4, active compounds read low) was 0.95 and the normalized growth (locus YDR137W, strain rgp1, active compounds read low) was 0.412 (active). The normalized growth (locus YDR159W, strain sac3, active compounds read low) was 0.771 (active), the normalized growth (locus YDR195W, strain ref2) was 0.863 and the normalized growth (locus YDR297W, strain sur2, active compounds read low) was 0.927. For the same molecule, the normalized growth (locus YDR334W, strain swr1, active compounds read low) was 0.917, the normalized growth (locus YDR335W, strain msn5, active compounds read low) was 0.894 (active) and the normalized growth (locus YDR392W, strain spt3, active compounds read low) was 0.404 (active). For the same molecule, the normalized growth (locus YEL003W, strain gim4, active compounds read low) was 0.919, the normalized growth (locus YEL037C, strain rad23, active compounds read low) was 0.941 and the normalized growth (locus YEL061C, strain CIN8 (second series), active compounds read low) was 0.946. For the same molecule, the normalized growth (locus YER015W, strain faa2, active compounds read low) was 0.947, the normalized growth (locus YER016W, strain bim1, active compounds read low) was 0.913 (active) and the normalized growth (locus YER111C, strain swi4, active compounds read low) was 0.941. For the same molecule, the normalized growth (locus YER155C, strain BEM2 (second series), active compounds read low) was 0.639 (active), the normalized growth (locus YFR010W, strain ubp6, active compounds read low) was 0.933 and the normalized growth (locus YGL167C, strain pmr1, active compounds read low) was 0.89 (active). For the same molecule, the normalized growth (locus YGL173C, strain kem1, active compounds read low) was 0.851 (active), the normalized growth (locus YGL227W, strain vid30, active compounds read low) was 0.937 and the normalized growth (locus YGL240W, strain doc1, active compounds read low) was 0.77 (active). For the same molecule, the normalized growth (locus YGL253W, strain hxk2, active compounds read low) was 0.855 (active), the normalized growth (locus YHR013C, strain ard1, active compounds read low) was 1.18 [resistant] (active) and the normalized growth (locus YHR027C, strain rpn1, active compounds read low) was 0.919 (active). The normalized growth (locus YHR030C, strain SLT2, active compounds read low) was 1.01, the normalized growth (locus YHR079C, strain IRE1, active compounds read low) was 0.981 and the normalized growth (locus YHR142W, strain chs7, active compounds read low) was 0.818 (active). The normalized growth (locus YJL092W, strain hpr5, active compounds read low) was 0.943, the normalized growth (locus YJL095W, strain BCK1 (second series), active compounds read low) was 0.694 (active) and the normalized growth (locus YJL095W, strain BCK1, active compounds read low) was 0.99. For the same molecule, the normalized growth (locus YJL115W, strain asf1, active compounds read low) was 0.922, the normalized growth (locus YJL129C, strain trk1, active compounds read low) was 0.632 (active) and the normalized growth (locus YJL154C, strain vps35, active compounds read low) was 0.935. For the same molecule, the normalized growth (locus YJL164C, strain tpk1, active compounds read low) was 0.899 (active), the normalized growth (locus YJL166W, strain qcr8, active compounds read low) was 0.871 (active) and the normalized growth (locus YJL187C, strain SWE1, active compounds read low) was 0.909 (active). The normalized growth (locus YJR066W, strain TOR1, active compounds read low) was 0.939, the normalized growth (locus YKL160W, strain elf1, active compounds read low) was 0.916 and the normalized growth (locus YKR026C, strain gcn3, active compounds read low) was 0.933. The normalized growth (locus YKR091W, strain srl3, active compounds read low) was 0.922 (active), the normalized growth (locus YLL001W, strain dnm1, active compounds read low) was 0.941 and the normalized growth (locus YLL026W, active compounds read low) was 0.935. The normalized growth (locus YLL041C, strain sdh2, active compounds read low) was 0.927 (active), the normalized growth (locus YLR027C, strain aat2, active compounds read low) was 0.922 (active) and the normalized growth (locus YLR113W, strain HOG1, active compounds read low) was 0.983. The normalized growth (locus YLR221C, strain rsa3, active compounds read low) was 0.859 (active), the normalized growth (locus YLR258W, strain gsy2, active compounds read low) was 0.919 and the normalized growth (locus YLR262C, strain YPT6 (second series), active compounds read low) was 0.409 (active). The normalized growth (locus YLR320W, strain mms22, active compounds read low) was 0.826 (active), the normalized growth (locus YLR342W, strain FKS1, active compounds read low) was 0.901 (active) and the normalized growth (locus YLR357W, strain rsc2, active compounds read low) was 0.866. The normalized growth (locus YLR370C, strain arc18, active compounds read low) was 0.925, the normalized growth (locus YLR384C, strain iki3, active compounds read low) was 0.945 and the normalized growth (locus YML120C, strain ndi1, active compounds read low) was 0.898 (active). For the same molecule, the normalized growth (locus YMR058W, strain fet3, active compounds read low) was 0.883 (active), the normalized growth (locus YMR125W, strain sto1, active compounds read low) was 0.909 and the normalized growth (locus YMR129W, active compounds read low) was 0.918 (active). For the same molecule, the normalized growth (locus YMR205C, strain PFK2, active compounds read low) was 0.783 (active), the normalized growth (locus YMR231W, strain pep5, active compounds read low) was 0.929 and the normalized growth (locus YNL071W, strain lat1, active compounds read low) was 0.888 (active). For the same molecule, the normalized growth (locus YNL183C, strain NPR1, active compounds read low) was 0.946, the normalized growth (locus YNL209W, strain ssb2, active compounds read low) was 0.948 and the normalized growth (locus YNL248C, strain rpa49, active compounds read low) was 0.903. For the same molecule, the normalized growth (locus YNL322C, strain KRE1 (second series), active compounds read low) was 0.919, the normalized growth (locus YNR049C, strain mso1, active compounds read low) was 0.95 and the normalized growth (locus YOR001W, strain rrp6, active compounds read low) was 0.882 (active). For the same molecule, the normalized growth (locus YOR070C, strain gyp1, active compounds read low) was 0.918 (active), the normalized growth (locus YOR080W, strain dia2, active compounds read low) was 0.938 and the normalized growth (locus YOR083W, strain WHI5, active compounds read low) was 0.898. For the same molecule, the normalized growth (locus YOR106W, strain vam3, active compounds read low) was 0.897, the normalized growth (locus YOR231W, strain MKK1, active compounds read low) was 0.994 and the normalized growth (locus YOR265W, strain rbl2, active compounds read low) was 0.925 (active). For the same molecule, the normalized growth (locus YOR270C, strain vph1, active compounds read low) was 0.607 (active), the normalized growth (locus YOR290C, strain snf2, active compounds read low) was 0.925 and the normalized growth (locus YPL051W, strain arl3, active compounds read low) was 0.853 (active). For the same molecule, the normalized growth (locus YPL078C, strain atp4, active compounds read low) was 0.862 (active), the normalized growth (locus YPL106C, strain sse1, active compounds read low) was 0.812 (active) and the normalized growth (locus YPL240C, strain hsp82, active compounds read low) was 0.912 (active). It also gave a normalized growth (locus YPL256C, strain CLN2, active compounds read low) of 0.989.
